Data from PubChem BioAssay (NCI).
Compounds without any hit were thinned out: in the full panel of roughly 83,000, 20% have a hit.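 Cells were grown in 96-well plates and exposed to the test compound at a single concentration for 48 hours; results are reported as percent growth, with values below 10 considered active.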 The source made the active and inactive calls.

Key:
Assay in all cases: NCI-60 one-dose screen, 48 h (100 = growth as untreated, 0 = no growth, -100 = all killed)
Settings in all cases: 10 µM unless noted
DU-145 prostate = tested on: DU-145 prostate
K-562 leukemia = tested on: K-562 leukemia
MALME-3M melanoma = tested on: MALME-3M melanoma
MDA-MB-231 breast = tested on: MDA-MB-231 breast
RXF 393 renal = tested on: RXF 393 renal
SF-268 CNS = tested on: SF-268 CNS
SF-295 CNS = tested on: SF-295 CNS
SF-539 CNS = tested on: SF-539 CNS
UACC-257 melanoma = tested on: UACC-257 melanoma
M14 melanoma = tested on: M14 melanoma

Measured: growth

O=C([O][Hg][CH2]C1OCCOC1[CH2][Hg][O]C(=O)c1ccccc1)c1ccccc1 (stereo not given)
active: K-562 leukemia -36% | MALME-3M melanoma -98.3% | RXF 393 renal -90.1% | UACC-257 melanoma -96.4%
inactive: DU-145 prostate 90.1% | MDA-MB-231 breast 93.2% | SF-268 CNS 114% | SF-295 CNS 112% | SF-539 CNS 79.8% | M14 melanoma 73.3%

CNC(=O)Oc1ccc2c(c1)OCO2
inactive: DU-145 prostate 108% | K-562 leukemia 90.1% | MALME-3M melanoma 104% | MDA-MB-231 breast 101% | RXF 393 renal 113% | SF-268 CNS 102% | SF-295 CNS 101% | SF-539 CNS 102% | UACC-257 melanoma 102% | M14 melanoma 107%

C#C[C@]1(OC(=O)CCCCCC)CC[C@H]2[C@@H]3CCC4=CC(=O)CC[C@@H]4[C@H]3CC[C@@]21C
inactive: DU-145 prostate 72.1% | K-562 leukemia 20.7% | MALME-3M melanoma 77.1% | MDA-MB-231 breast 59.7% | RXF 393 renal 58.8% | SF-268 CNS 50.7% | SF-295 CNS 32.2% | SF-539 CNS 47.9% | UACC-257 melanoma 55% | M14 melanoma 25.6%

OCCCCCNC1CCCCC1
inactive: DU-145 prostate 115% | K-562 leukemia 94% | MALME-3M melanoma 97.3% | MDA-MB-231 breast 114% | RXF 393 renal 104% | SF-268 CNS 113% | SF-295 CNS 110% | SF-539 CNS 98% | UACC-257 melanoma 99.5% | M14 melanoma 101%

CCCCCCCCCCCCCCCCCC1OC[C@@H](COC(=O)O[C@@H](C(=O)O[C@H]2C[C@@]3(O)[C@@H](OC(=O)c4ccccc4)[C@@H]4[C@]5(OC(C)=O)CO[C@@H]5C[C@H](O)[C@@]4(C)C(=O)[C@H](OC(C)=O)C(=C2C)C3(C)C)[C@@H](NC(=O)c2ccccc2)c2ccccc2)O1 (stereo not given in full)
inactive: DU-145 prostate 45.1% | K-562 leukemia 46.6% | MALME-3M melanoma 50.5% | MDA-MB-231 breast 60.5% | RXF 393 renal 63.1% | SF-268 CNS 66% | SF-295 CNS 61% | SF-539 CNS 51.9% | UACC-257 melanoma 69.8% | M14 melanoma 38.8%

CN(C)CC(C(=O)Cc1ccccc1)c1ccccc1 (stereo not given)
inactive: K-562 leukemia 47.2% | MALME-3M melanoma 37.5% | MDA-MB-231 breast 106% | SF-268 CNS 30.6% | SF-295 CNS 113% | M14 melanoma 36%
active: DU-145 prostate -10.7% | RXF 393 renal 6.5% | SF-539 CNS 5.03% | UACC-257 melanoma 5.79%

Oc1ccc2c3c1OC1[C@@H](O)CC[C@@]4(O)[C@@H](C2)N(CC2CCC2)CC[C@]314 (stereo not given in full)
inactive: DU-145 prostate 113% | K-562 leukemia 94.7% | MALME-3M melanoma 92.5% | MDA-MB-231 breast 114% | RXF 393 renal 97.7% | SF-268 CNS 105% | SF-295 CNS 102% | SF-539 CNS 103% | UACC-257 melanoma 97.6% | M14 melanoma 103%

O=C1NC(=O)C(=Cc2ccc(OCCCCC3CCCCC3)c(Cl)c2)C(=O)N1
inactive: DU-145 prostate 106% | K-562 leukemia 88.3% | MALME-3M melanoma 110% | MDA-MB-231 breast 100% | RXF 393 renal 103% | SF-268 CNS 99.7% | SF-295 CNS 94% | SF-539 CNS 92.8% | UACC-257 melanoma 107% | M14 melanoma 86.6%

C[C@@]12CC[C@@H](O)C[C@@H]1CC[C@H]1[C@H]2CC[C@@]2(C)[C@H](c3ccc(=O)oc3)CC[C@@]12O
active: DU-145 prostate -97.4% | K-562 leukemia 0.291% | MALME-3M melanoma -45.4% | MDA-MB-231 breast -33.9% | RXF 393 renal -39.9% | SF-268 CNS -73.1% | SF-295 CNS -84.5% | SF-539 CNS -85.4% | UACC-257 melanoma -78.8% | M14 melanoma -50.7%

Cc1cc(-c2nc3cc(F)ccc3[se]2)cc(F)c1N
inactive: DU-145 prostate 98.4% | K-562 leukemia 95.8% | MALME-3M melanoma 84.9% | MDA-MB-231 breast 63.5% | RXF 393 renal 120% | SF-268 CNS 101% | SF-295 CNS 99.7% | SF-539 CNS 94.7% | UACC-257 melanoma 98.5% | M14 melanoma 90.3%

CCOP(=O)(NC[C@H]1O[C@](O)(CO)[C@@H](O)[C@@H]1O)OCC
inactive: DU-145 prostate 105% | K-562 leukemia 97.5% | MALME-3M melanoma 89.1% | MDA-MB-231 breast 94.3% | RXF 393 renal 96.4% | SF-268 CNS 94.4% | SF-295 CNS 104% | SF-539 CNS 96.3% | UACC-257 melanoma 98.4% | M14 melanoma 93.1%

CN(CCCCN(C)CCOS(C)(=O)=O)CCOS(C)(=O)=O
inactive: DU-145 prostate 96.7% | K-562 leukemia 93.3% | MALME-3M melanoma 86.9% | MDA-MB-231 breast 79.7% | RXF 393 renal 90.1% | SF-268 CNS 66.4% | SF-295 CNS 109% | SF-539 CNS 47.2% | UACC-257 melanoma 82.3% | M14 melanoma 76.4%

CN1CCC(O)(c2ccc(F)cc2)C(C(=O)c2ccc(F)cc2)C1 (stereo not given)
inactive: DU-145 prostate 107% | K-562 leukemia 99.1% | MALME-3M melanoma 84.6% | MDA-MB-231 breast 104% | RXF 393 renal 103% | SF-268 CNS 106% | SF-295 CNS 110% | SF-539 CNS 96.8% | UACC-257 melanoma 106% | M14 melanoma 106%

CC(CO)NC1CCCCC1 (stereo not given)
inactive: DU-145 prostate 105% | K-562 leukemia 104% | MALME-3M melanoma 103% | MDA-MB-231 breast 91.2% | RXF 393 renal 114% | SF-268 CNS 108% | SF-295 CNS 113% | SF-539 CNS 91.8% | UACC-257 melanoma 104% | M14 melanoma 102%

O=[N+]([O-])c1ccc([Se]C2CCCCC2Cl)c([N+](=O)[O-])c1 (stereo not given)
inactive: DU-145 prostate 82.1% | K-562 leukemia 105% | MALME-3M melanoma 69.8% | MDA-MB-231 breast 61.7% | RXF 393 renal 67.7% | SF-268 CNS 14.3% | UACC-257 melanoma 59.2% | M14 melanoma 40.2%
active: SF-295 CNS -41.3% | SF-539 CNS -87.3%

Brc1ccc2c(c1)c(-c1nc(-c3c[nH]c4ncccc34)cs1)cn2CCN1CCOCC1
inactive: DU-145 prostate 86.5% | K-562 leukemia 24.3% | MALME-3M melanoma 88.5% | MDA-MB-231 breast 53.3% | RXF 393 renal 74.6% | SF-268 CNS 65.4% | SF-295 CNS 74.4% | SF-539 CNS 61% | UACC-257 melanoma 99.7% | M14 melanoma 63.8%
